The results in this text go back to PubChem BioAssay (EPA / NIEHS).

Results filed as inconclusive are left out. Calls of active or inactive are those of the source. The calls were made as follows: active = hit-call score of the fitted dose curve at least 0.9, where 1 is the maximum; inconclusive = response in the unintended direction; inactive = score below 0.9.

Chain of Steroid hormone receptor ERR1 (Homo sapiens) (P11474 whole entry, looked up): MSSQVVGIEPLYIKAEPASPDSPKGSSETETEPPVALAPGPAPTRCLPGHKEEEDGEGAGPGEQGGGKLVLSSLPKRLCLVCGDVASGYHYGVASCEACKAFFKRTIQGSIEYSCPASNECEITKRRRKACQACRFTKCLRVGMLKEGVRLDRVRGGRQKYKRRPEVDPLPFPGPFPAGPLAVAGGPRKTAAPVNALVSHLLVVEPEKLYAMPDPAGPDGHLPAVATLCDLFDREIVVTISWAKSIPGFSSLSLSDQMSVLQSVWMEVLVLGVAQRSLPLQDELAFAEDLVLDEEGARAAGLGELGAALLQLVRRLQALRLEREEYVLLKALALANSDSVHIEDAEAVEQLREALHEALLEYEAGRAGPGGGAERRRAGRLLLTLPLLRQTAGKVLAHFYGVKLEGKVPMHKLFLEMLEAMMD

The experiment has as its target Steroid hormone receptor ERR1 (Homo sapiens) (UniProt P11474). Kind of experiment: ATG_ERRa_TRANS: Attagene TRANS-FACTORIAL HepG2 Assay for human Estrogen-Related Receptor alpha (ERRa) (AID 2282971). The conditions noted are these: HepG2 Attagene TRANS reporter, ERRa transactivation. The protocol: ATG_TRANS is a cell-based, multiplexed-readout assay that uses HepG2, a human liver cell line, with measurements taken at 24 hours after chemical dosing in a 24-well plate.ATG_ERRa_TRANS is one of 30 assay component(s) measured or calculated from the ATG_TRANS assay. It is designed to make measurements of mRNA induction, a form of inducible reporter, as detected with fluorescence intensity signals by Reverse transcription polymerase chain reaction (RT-PCR) and Capillary electrophoresis technology.Data from the assay component ATG_ERRa_TRANS was analyzed into 1 assay endpoint. This assay endpoint, ATG_ERRa_TRANS, was analyzed in the positive analysis fitting direction relative to DMSO as the negative control and baseline of activity. Using a type of inducible reporter, measures of mRNA for gain-of-signal activity can be used to understand the reporter gene at the transcription factor-level as they relate to the gene ESRRA. Furthermore, this assay endpoint can be referred to as a primary readout, because this assay has produced multiple assay endpoints where this one serves a reporter gene function. To generalize the intended target to other relatable targets, this assay endpoint is annotated to the nuclear receptor intended target family, where the subfamily is steroidal.
Human liver HepG2 cells are transiently transfected with multiple reporter transcription units (MRTUs) in 6-well plates using FuGene 6 reagent (Roche; 3 ml FuGene/1 mg DNA). The MRTU constructs are regulated by a cis-regulating element (promoter). […] A major difference between the CIS and TRANS system is that in CIS activities of endogenous TFs are measured, whereas the TRANS assay evaluates changes in activities of exogenous, chimeric NR-Gal4 proteins. […] At the end of 24 hour incubation, total RNA was isolated using TriZol reagent (Invitrogen). The isolated RNA is then reverse-transcribed using oligo(dT) primer and Mo-MLV reverse transcriptase (Invitrogen) with DNAse I (Ambion) treatment for 30 min. The one-tenth of the produced cDNA was amplified by PCR using Taq DNA polymerase (Invitrogen) and two reporter sequence-specific primers. The PCR products were fluorescently labeled by primer extension with 6-arboxyfluorescein (6-FAM) 5'-labeled reporter sequence-specific primer (2 min at 95 C, 20 s at 68 C and 10 min at 72 C) and these products were digested with 5U of HpaI (New England Biolabs) for 2h at 37 C. The fragments were purified using Qiaquick PCR columns (Qiagen), analyzed on an ABI 3130xL genetic analyzer (Applied Biosystems) with peak positions identified by using a set of X-rhodamine (ROX)-labeled MapMarker1000 molecular weight standards (BioVentures). The raw capillary electrophoresis data was processed using Attagraph software (Attagene).
Consider `NS(=O)(=O)c1cc2c(cc1Cl)NCNS2(=O)=O`, for which the compound was classed as inactive.

Consider `CC1(C)NC(=O)NC1=O`, for which the compound was classed as inactive. As for `CCc1c(C(=O)NN2CCCCC2)nn(-c2ccc(Cl)cc2Cl)c1-c1ccc(Br)cc1`, the entry is “inactive”. As for `CCOC(=O)C(C)(C)Oc1ccc(Cl)cc1`, the entry is “inactive”. As to `CCCCCCCCCCCCCO`, the call was inactive.

For `COc1cc(S(=O)(=O)O)c(C)cc1N=Nc1c(O)ccc2cc(S(=O)(=O)O)ccc12`, the call was inactive. As for `COc1cccc2c1C(=O)c1c(O)c3c(c(O)c1C2=O)C[C@@](O)(C(=O)CO)C[C@@H]3O[C@H]1C[C@H](N)[C@H](O)[C@H](C)O1`, the entry is “inactive”; as for `CCOC(=O)CCC(=O)OCC`, “inactive”. On to `COCCOC[C@H](CC1(C(=O)NC2CCC(C(=O)O)CC2)CCCC1)C(=O)Oc1ccc2c(c1)CCC2` (stereo not given in full), for which the call was inactive.

With `CN[C@H]1CC[C@@H](c2ccc(Cl)c(Cl)c2)c2ccc(S(N)(=O)=O)cc21`, the compound was classed as inactive.

For `CCCCCCCCCCC`, the result was inactive. Regarding `NC(=O)Cn1c(=O)cc(CCN2CCN(c3nccc4sccc34)CC2)c2ccc(F)cc21`, the compound was called inactive. With `O=[N+]([O-])C(CO)(CO)CO`, the compound was called inactive. The value for `COc1cc(/C=C/C(=O)CC(=O)/C=C/c2ccc(O)c(OC)c2)ccc1O` was “inactive”; that for `CCCCCC(=O)O` was “inactive”.
